Reference: PubChem BioAssay (NCATS)
Results filed as inconclusive are left out. Active and inactive are the calls of the source. The call rests on the fitted dose curve; in most records, active means well fitted inhibition curve with a large enough effect; inconclusive means small, poorly fitted or top-dose-only effect; inactive means flat fitted curve, though single readings scatter.

Key:
Assay in all cases: qHTS profiling for inhibitors of Plasmodium falciparum proliferation (AID 504749); further: nearly all actives have a fitted effect of over 60% in size
Conditions in all cases: P. falciparum in erythrocytes, SYBR Green DNA, 72 h; series mostly up to 28.7 µM
CP256 = tested on: CP256
Outline: (§1)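 Readout was DNA-dye fluorescence from lysed cultures, ex 485/em 535 nm. Parasitized red cells had grown 72 h with compound; data scaled between 0.29 uM artemisinin and DMSO wells and corrected using vehicle-only plates.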

CP260 = tested on: CP260
Outline: as §1

CP262 = tested on: CP262
Outline: as §1

CP265 = tested on: CP265
Outline: as §1

CP266 = tested on: CP266
Outline: as §1

CP268 = tested on: CP268
Outline: as §1

CP269 = tested on: CP269
Outline: as §1

CP286 = tested on: CP286
Outline: as §1

CP291 = tested on: CP291
Outline: as §1

CP297 = tested on: CP297
Outline: as §1

CP305 = tested on: CP305
Outline: as §1

CP315 = tested on: CP315
Outline: as §1

CP325 = tested on: CP325
Outline: as §1

CP329 = tested on: CP329
Outline: as §1

DFO2036 = tested on: DFO2036
Outline: as §1

DIV14 = tested on: DIV14
Outline: as §1

DIV17 = tested on: DIV17
Outline: as §1

DIV30 = tested on: DIV30
Outline: as §1

FAB9 = tested on: FAB9
Outline: as §1

GB4 = tested on: GB4
Outline: as §1

HB3 = tested on: HB3
Outline: as §1

ICS = tested on: ICS
Outline: as §1

JCK = tested on: JCK
Outline: as §1

N140 = tested on: N140
Outline: as §1

P93_24 = tested on: P93_24
Outline: as §1

P94_40 = tested on: P94_40
Outline: as §1

PAD = tested on: PAD
Outline: as §1

PC15 = tested on: PC15
Outline: as §1

PC26 = tested on: PC26
Outline: as §1

PC49 = tested on: PC49
Outline: as §1

SC27B = tested on: SC27B
Outline: as §1

TAB109 = tested on: TAB109
Outline: as §1

TAB165 = tested on: TAB165
Outline: as §1

W2 = tested on: W2
Outline: as §1

Measured: Potency

C[N+]1(C)C2CC[C@H]1CC(OC(=O)[C@@H](CO)c1ccccc1)C2 (some centres undefined)
inactive: CP256 | CP260 | CP262 | CP265 | CP266 | CP268 | CP269 | CP286 | CP291 | CP297 | CP305 | CP315 | CP325 | CP329 | DFO2036 | DIV14 | DIV17 | DIV30 | FAB9 | GB4 | HB3 | ICS | JCK | N140 | P93_24 | P94_40 | PAD | PC15 | PC26 | PC49 | SC27B | TAB109 | TAB165 | W2
